In the supplement of paper PMC11624193, “Coupling cellular drug-target engagement to downstream pharmacology with CeTEAM” (Nature Communications, 2024):
Unmarked numbers belong to inactive results.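 The calls were made as follows: active = log2 fold change beyond 2 SD from the library mean after excluding viability outliers; inactive = within 2 SD.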

Target: PARP1 L713F-nLuc biosensor (HCT116) (UniProt P09874)
Assay: PARP1 L713F-nLuc/akaLuc ratio relative to DMSO control (biosensor stabilization) (fold change); higher = more PARP1 biosensor stabilization (target engagement / stabilizer), active = hit call of the paper
Details: stock concentration (mM; final µM = stock mM x 1): 2; 24 h

Chain of PARP1 L713F-nLuc biosensor (HCT116) (P09874 whole entry L713F, looked up): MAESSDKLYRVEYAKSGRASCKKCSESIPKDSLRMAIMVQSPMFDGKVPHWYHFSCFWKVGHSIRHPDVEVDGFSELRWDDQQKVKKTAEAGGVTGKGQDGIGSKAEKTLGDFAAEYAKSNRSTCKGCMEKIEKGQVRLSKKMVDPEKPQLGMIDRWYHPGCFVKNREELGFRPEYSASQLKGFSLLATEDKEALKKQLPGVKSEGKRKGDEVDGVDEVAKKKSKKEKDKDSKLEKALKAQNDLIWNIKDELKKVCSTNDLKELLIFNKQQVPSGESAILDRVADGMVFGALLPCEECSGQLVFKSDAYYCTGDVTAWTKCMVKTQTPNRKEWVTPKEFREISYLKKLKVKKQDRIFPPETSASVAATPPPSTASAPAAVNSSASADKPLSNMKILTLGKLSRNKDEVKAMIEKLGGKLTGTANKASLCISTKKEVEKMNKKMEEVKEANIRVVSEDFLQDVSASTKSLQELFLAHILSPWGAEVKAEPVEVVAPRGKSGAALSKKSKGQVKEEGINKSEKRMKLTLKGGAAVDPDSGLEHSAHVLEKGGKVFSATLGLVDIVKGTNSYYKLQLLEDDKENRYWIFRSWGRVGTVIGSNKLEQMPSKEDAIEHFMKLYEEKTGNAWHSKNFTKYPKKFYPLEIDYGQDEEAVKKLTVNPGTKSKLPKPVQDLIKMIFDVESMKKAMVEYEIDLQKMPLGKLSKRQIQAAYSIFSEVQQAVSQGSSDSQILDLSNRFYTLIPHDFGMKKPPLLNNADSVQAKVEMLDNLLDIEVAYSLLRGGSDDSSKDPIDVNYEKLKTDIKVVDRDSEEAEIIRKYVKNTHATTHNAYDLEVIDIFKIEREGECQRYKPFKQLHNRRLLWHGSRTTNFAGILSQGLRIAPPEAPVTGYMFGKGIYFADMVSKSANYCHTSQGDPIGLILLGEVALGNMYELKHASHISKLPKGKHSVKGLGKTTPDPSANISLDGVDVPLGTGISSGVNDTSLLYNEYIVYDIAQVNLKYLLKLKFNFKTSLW

CC(=O)c1c(O)c(C)c(O)c(Cc2c(O)c3c(c(C(=O)/C=C/c4ccccc4)c2O)OC(C)(C)C=C3)c1O [Rottlerin]
PARP1 L713F-nLuc/akaLuc ratio: 0.628
